Calls of active or inactive are those of the source. Unless noted, no rule for the calls is given here.
What was measured:
[1] = liver-stage malaria parasite load reduction – cell-based, known kinase inhibitor set, luminescence, hepatoma host viability (AID 624392); conditions: Plasmodium liver stage in hepatoma cells, luciferase luminescence, concentration not given here; liver cell % of control: measured here: host liver cell viability; parasite % of control: stronger effect = lower value;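 also: infected cells incubated roughly two days before readout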
[2] = altered dexamethasone sensitivity, NF-kB reporter, cell-based, luciferase, IL-1B stimulus (AID 624486); conditions: IL-1B + dexamethasone, luminescence; percent of negative control (+Dex): actives lie on both sides, concentration not given here; z-score: measured here: IL-1B alone, no Dex;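 as to percent of negative control (+Dex): 100% = mean signal of vehicle control wells on the plate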
[3] = C. elegans survival during P. aeruginosa infection – whole organism (AID 651566);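 also: tested at 14 µM; sign flipped so higher z means a lower ratio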; conditions: C. elegans killed by P. aeruginosa, survival ratio
[4] = pro-inflammatory signaling induction in mouse macrophages – cell-based, murine, luminescence (AID 652131); conditions: murine macrophage pro-inflammatory reporter, stronger effect = higher value
[5] = target: Cellular tumor antigen p53 (Homo sapiens) (UniProt P04637); test: GFP-p53 level modulators in HPV16+ cells – imaging, known kinase inhibitor set, EGFP/DsRed ratio (AID 1053116); conditions: GFP-p53 stability, stronger effect = higher value; EGFP object count: measured here: GFP-p53 positive objects count;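 also: cells exposed to compounds for 24 h at 37 °C before reading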
[6] = inducers of IRF3 signaling, differentiated THP-1 – cell-based, PMA-stimulated THP-1, luminescence (AID 1053176); conditions: PMA-differentiated THP-1, IRF3 reporter luminescence; stronger effect = higher value
[7] = MELAS cybrid and Rieske KO viability enhancers – cell-based, MELAS cybrids, Rieske KO mouse fibroblasts, CellTiter-Glo, primary screen (AID 1508586;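 active = mean z-score across replicates of 1.96 or higher in either the MELAS or the Rieske mutant cell line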;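 also: z relative to plate mean and SD of compound and empty wells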); conditions: low glucose
[8] = MELAS cybrid survival, CellTiter-Glo 48 h, stronger effect = higher value
[9] = Rieske KO mouse fibroblast survival, CellTiter-Glo 72 h

Sequence of Cellular tumor antigen p53 (Homo sapiens) (P04637 whole entry, looked up): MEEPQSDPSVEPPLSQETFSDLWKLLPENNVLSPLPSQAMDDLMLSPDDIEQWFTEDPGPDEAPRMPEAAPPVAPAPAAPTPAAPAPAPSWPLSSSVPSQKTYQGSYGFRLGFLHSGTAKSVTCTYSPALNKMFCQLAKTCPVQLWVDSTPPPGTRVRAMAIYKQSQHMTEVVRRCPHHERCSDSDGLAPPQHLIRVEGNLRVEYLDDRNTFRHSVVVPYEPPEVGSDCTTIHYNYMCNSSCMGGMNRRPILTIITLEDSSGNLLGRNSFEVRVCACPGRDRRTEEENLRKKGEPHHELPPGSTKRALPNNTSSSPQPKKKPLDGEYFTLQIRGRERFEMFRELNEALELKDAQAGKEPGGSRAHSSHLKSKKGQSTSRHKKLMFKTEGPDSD

Row | SMILES | liver cell % of control [1] | parasite % of control [1] | percent of negative control (+Dex) [2] | z-score [2] | z-score [3] | z-score [4] | EGFP object count [5] | EGFP/DsRed ratio [5] | fraction signal [6] | z-score [7, 8] | z-score [7, 9]
1 | COc1cccc(-c2c[nH]c3c(N/N=C/c4ccncc4)ncnc23)c1 | 72.3% | 30.4% (inactive) | 129% (inactive) | -0.36 | -0.245 (inactive) | -1.59 (inactive) | 4 | 0.121 (inactive) | 0.002 (inactive) | -0.187 (inactive) | 0.000787
2 | NCc1ccc(-n2c(-c3nonc3N)nc3cnccc32)cc1 | 104% | 162% (inactive) | 58% (inactive) | -3.59 | -0.655 (inactive) | -1.05 (inactive) | 1 | 0.0079 (inactive) | 0.003 (inactive) | -0.95 (inactive) | -0.216
3 | COc1cc(N2CCN(C(C)C)CC2)ccc1Nc1nc(Nc2cccc3ncccc23)c2cc[nH]c2n1 | 96.4% | 180% (inactive) | 92.5% (inactive) | -0.235 | 0.32 (inactive) | -0.489 (inactive) | 1 | 0.00687 (inactive) | -0.0005 (inactive) | -1.02 (inactive) | -0.0497
4 | C[C@@H](Oc1cc(-n2cnc3ccc(OCC4CCN(C)CC4)cc32)sc1C(N)=O)c1ccccc1Cl | 73.4% | 117% (inactive) | 104% (inactive) | -0.185 | -0.885 (inactive) | -2.53 (inactive) | 7 | 0.174 (inactive) | -0.009 (inactive) | -0.19 (inactive) | 0.83
5 | CCn1c(-c2nonc2N)nc2c(C#CC(C)(C)O)nc(CN3CCCC3)cc21 | 107% | 162% (inactive) | 85.5% (inactive) | -0.04 | -0.175 (inactive) | 0.541 (inactive) | 4 | 0.0701 (inactive) | 0.0045 (inactive) | -0.869 (inactive) | 0.697
6 | CS(=O)(=O)CCNCc1nc(-c2ccc3ncnc(Nc4ccc(F)c(Cl)c4)c3c2)cs1 | 103% | 148% (inactive) | 70.5% (inactive) | -1.57 | 0.63 (inactive) | 2.24 (inactive) | 6.5 | 0.211 (inactive) | 0.002 (inactive) | 0.0696 (inactive) | -0.331
7 | O=C(Nc1n[nH]c2cc(-c3ccc(F)cc3)ccc12)C1CC1 | 152% | 140% (inactive) | 115% (inactive) | 1.05 | 0.27 (inactive) | 0.642 (inactive) | 3 | 0.145 (inactive) | -0.001 (inactive) | -1.18 (inactive) | -0.329
8 | Cc1ccc2c(-c3ccnc(Nc4ccccc4)n3)c(-c3ccc(F)cc3)nn2n1 | 152% | 12.5% (active) | 81% (inactive) | -1.78 | 0.225 (inactive) | -0.658 (inactive) | 6 | 0.152 (inactive) | -0.0025 (inactive) | 0.41 (inactive) | -0.16
9 | COC(=O)Nc1nc2ccc(Oc3ccc(NC(=O)Nc4cccc(Cl)c4)cc3)cc2[nH]1 | 81.3% | 298% (inactive) | 122% (inactive) | 1.3 | 1.51 (inactive) | 0.651 (inactive) | 79.5 | 1.2 (inactive) | -0.0045 (inactive) | -0.179 (inactive) | -0.521
10 | c1cnn2ncc(-c3ccnc(Nc4ccc5c(c4)OCCO5)n3)c2c1 | 141% | 14% (inactive) | 5% (active) | -9.09 | 0.965 (inactive) | -1.27 (inactive) | 2.5 | 0.105 (inactive) | -0.0005 (inactive) | 0.529 (inactive) | 0.76
11 | COc1cccc(-n2ncc3c(N/N=C/c4ccc(C)cc4)ncnc32)c1 | 114% | 130% (inactive) | 105% (inactive) | 0.92 | -0.225 (inactive) | -0.468 (inactive) | 9.5 | 0.811 (inactive) | 0.0005 (inactive) | -0.521 (inactive) | 0.152
12 | CC(=Nc1ccc(S(N)(=O)=O)cc1)c1c(O)[nH]c2ccccc12 | 121% | 234% (inactive) | 176% (active) | 5.95 | -0.905 (inactive) | 6.44 (active) | 0.5 | 0.00933 (inactive) | 0.0025 (inactive) | -0.469 (inactive) | -0.351
13 | CCn1cc(-c2ccnc3[nH]ccc23)c(-c2cccc(NC(=O)Nc3ccc(OCc4ccccc4)cc3)c2)n1 | 76% | 95.6% (inactive) | 93.5% (inactive) | 0.135 | -1.14 (inactive) | -1.24 (inactive) | 6.5 | 0.11 (inactive) | -0.0115 (inactive) | 0.828 (inactive) | 0.137
14 | CCn1c(-c2nonc2N)nc2c(C#CC(C)(C)O)ncc(OC[C@@H]3CCCN3)c21 | 81.5% | 41.7% (inactive) | 104% (inactive) | -0.32 | -0.14 (inactive) | 5.3 (inactive) | 11.5 | 0.291 (inactive) | 0.0025 (inactive) | -0.59 (inactive) | -0.205
15 | CNC(=O)c1cc(-c2ccc(F)cc2)cc(-c2ccc(S(=O)(=O)N3CCCC3)cc2)c1N | 102% | 80.4% (inactive) | 92% (inactive) | -0.05 | 0.5 (inactive) | -0.377 (inactive) | 6.5 | 0.244 (inactive) | -0.007 (inactive) | -0.388 (inactive) | -0.623
16 | COc1ccc2ncn(-c3cc(O[C@H](C)c4ccccc4C(F)(F)F)c(C(N)=O)s3)c2c1 | 75.6% | 88.3% (inactive) | 75% (inactive) | -2.76 | 0.355 (inactive) | -1.54 (inactive) | 7.5 | 0.176 (inactive) | 0.0035 (inactive) | -0.00963 (inactive) | 0.29
17 | Fc1ccc(-c2nn3ccccc3c2-c2ccncc2)cc1 | 99.4% | 91.2% (inactive) | 90% (inactive) | 0.26 | -0.5 (inactive) | -0.011 (inactive) | 4.5 | 0.0996 (inactive) | 0.0045 (inactive) | 0.183 (inactive) | -0.338
18 | CCN1CCC(C(=O)NC2NNC3NNC(c4cccc(F)c4F)CC32)CC1 (centres undefined) | 73.6% | 144% (inactive) | 114% (inactive) | -0.315 | -0.46 (inactive) | 2.7 (inactive) | 15 | 0.326 (inactive) | -0.002 (inactive) | -0.831 (inactive) | -0.194
19 | CNC(=O)c1cncc(/C=C/c2ccccc2C)c1 | 170% | 27.9% (inactive) | 108% (inactive) | -0.24 | 0.255 (inactive) | 0.604 (inactive) | 4 | 0.0734 (inactive) | 0.0395 (inactive) | 0.836 (inactive) | -0.131
20 | CCn1c(-c2nonc2N)nc2c(C#CC(C)(C)O)nc(OCCNC)cc21 | 78.2% | 239% (inactive) | 83.5% (inactive) | -0.295 | 1.3 (inactive) | -0.135 (inactive) | 10.5 | 0.224 (inactive) | -0.006 (inactive) | -0.95 (inactive) | -0.363
21 | NS(=O)(=O)c1ccc(N=Nc2c(O)[nH]c3ccc(Cl)cc23)cc1 | 91.6% | 111% (inactive) | 112% (inactive) | 0.905 | 0.005 (inactive) | 0.24 (inactive) | 6.5 | 0.227 (inactive) | 0.0005 (inactive) | 1.43 (inactive) | -0.311
22 | CCn1c(-c2nonc2N)nc2ccncc21 | 99.1% | 98.3% (inactive) | 93.5% (inactive) | -0.26 | -0.61 (inactive) | -0.193 (inactive) | 4 | 0.405 (inactive) | -0.004 (inactive) | -0.197 (inactive) | -0.472
23 | NS(=O)(=O)c1ccc(NC2CC(c3cccc(O)c3)NN2)cc1 (centres undefined) | 92.2% | 101% (inactive) | 81.5% (inactive) | -0.55 | -1.21 (inactive) | 1.01 (inactive) | 5.5 | 0.108 (inactive) | -0.0035 (inactive) | 1.31 (inactive) | -0.281
24 | CS(=O)(=O)Nc1ccc(-c2cc(-c3ccccc3)cc(C(N)=O)c2N)cc1 | 89.1% | 126% (inactive) | 88% (inactive) | -0.23 | 1.28 (inactive) | -1.08 (inactive) | 2 | 0.102 (inactive) | -0.0055 (inactive) | 0.927 (inactive) | 0.162
25 | NCc1ccc(-c2nc(-c3ccc(Cl)c(O)c3)c(-c3ccncc3)[nH]2)cc1 | 94.8% | 77.4% (inactive) | 91.5% (inactive) | -0.18 | 1.2 (inactive) | -0.414 (inactive) | 2 | 0.0758 (inactive) | 0.0015 (inactive) | 0.156 (inactive) | -0.269
26 | Nc1ncnc2occ(-c3ccc(NC(=O)Nc4cc(C(F)(F)F)cc(C(F)(F)F)c4)cc3)c12 | 58.8% | 11.2% (inactive) | 77.5% (inactive) | -2.48 | -0.205 (inactive) | -1.51 (inactive) | 2 | 0.014 (inactive) | -0.006 (inactive) | -0.873 (inactive) | -0.237
27 | COC(=O)c1sc(-n2cnc3cc(OC)c(OC)cc32)cc1OCc1ccccc1C(F)(F)F | 103% | 126% (inactive) | 86% (inactive) | 0.12 | 0.885 (inactive) | 0.445 (inactive) | 4.5 | 0.108 (inactive) | -0.003 (inactive) | -0.644 (inactive) | 0.293
28 | O=C(Nc1n[nH]c2nc(-c3ccco3)c(Br)cc12)C1CC1 | 109% | 102% (inactive) | 95% (inactive) | 0.68 | -0.17 (inactive) | 0.441 (inactive) | 4 | 0.447 (inactive) | -0.002 (inactive) | -1.24 (inactive) | 0.037
29 | O=C(NC1NNC2CC(c3ccccc3)CCC21)C1CC1 (centres undefined) | 191% | 74.3% (inactive) | 104% (inactive) | 0.375 | -1.73 (inactive) | 0.532 (inactive) | 2.5 | 0.139 (inactive) | 0.012 (inactive) | -0.677 (inactive) | -0.221
